Reference: PubChem BioAssay
Values without a mark were called inactive. For some assays here: Measured potencies and affinities stand elsewhere. Active and inactive are the calls of the source. Unless noted, no rule for the calls is given here.

Key:
[1] = antimalarial activity against Dd2 strain (AID 2302;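 active = growth inhibition above 50% at the single 2 µM test dose, taken to imply half-maximal potency below 2 µM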;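 also: 0% = DMSO untreated growth and 100% = chloroquine plus artemisinin killed control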); conditions: P. falciparum Dd2 in RBCs, LDH growth readout, 72 h; at 2 µM; stronger effect = higher value
[2] = HepG2 cytotoxicity, primary screen, cytotoxicity control for P. falciparum antimalarial project, cell-based, ATP luminescence (AID 2303;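 active = inhibition above 50%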;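 also: 0% = DMSO wells and 100% = digitonin-killed cells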); conditions: HepG2 viability, 24-48 h, at 10 µM, stronger effect = higher value
[3] = molecular target: L-lactate dehydrogenase (Plasmodium falciparum (isolate CDC / Honduras)) (UniProt Q27743); test: PfLDH activity inhibition – cell lysate, 3D7 strain, counter-screen for P. falciparum growth inhibition project (AID 2304);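 also: 0% = vehicle and 100% = reference inhibitor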; conditions: P. falciparum 3D7 crude extract, LDH APAD/NBT absorbance; at 2 µM; stronger effect = higher value
[4] = inhibition of 3D7 malaria parasite growth – strain 3D7 (AID 2306);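 also: 0% = DMSO wells and 100% = chloroquine plus artemisinin control wells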; conditions: P. falciparum 3D7 erythrocytic growth, LDH absorbance, 72 h; at 2 µM; stronger effect = higher value
[5] = molecular target: Calcium-dependent protein kinase 1 (Plasmodium falciparum (isolate 3D7)) (UniProt P62344); test: PfCDPK1 kinase inhibitors, biochemical, TCAMS library (AID 1159585; cut-off not given, nearly all actives have IC50 up to about 0.98 µM;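 also: inhibitors leave more ATP so luminescence rises with inhibition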); conditions: recombinant PfCDPK1, Kinase-Glo ATP depletion luminescence
[6] = molecular target: Plasmodium falciparum protein kinase 6 (PK6, PF3D7_1337100) (UniProt Q8IDW1); test: PfPK6 kinase inhibitors, biochemical, TCAMS library (AID 1159586); conditions: recombinant PfPK6, Kinase-Glo ATP depletion luminescence
[7] = molecular target: Protein kinase 7 (PK7), Plasmodium falciparum 3D7 (PF3D7_0213400) (UniProt Q7YTF7); test: inhibition of Plasmodium PK7 catalytic activity – biochemical, TCAMS antimalarial set, Kinase-Glo luminescence (AID 1159587); conditions: recombinant PfPK7, Kinase-Glo ATP depletion luminescence
[8] = molecular target: Calcium-dependent protein kinase 4 (Plasmodium falciparum (isolate 3D7)) (UniProt Q8IBS5); test: PfCDPK4 kinase inhibitors, biochemical, TCAMS library (AID 1159588; cut-off not given, nearly all actives have IC50 up to about 0.91 µM); conditions: recombinant PfCDPK4, Kinase-Glo ATP depletion luminescence
Chain of Calcium-dependent protein kinase 4 (Plasmodium falciparum (isolate 3D7)) (Q8IBS5 whole entry, looked up): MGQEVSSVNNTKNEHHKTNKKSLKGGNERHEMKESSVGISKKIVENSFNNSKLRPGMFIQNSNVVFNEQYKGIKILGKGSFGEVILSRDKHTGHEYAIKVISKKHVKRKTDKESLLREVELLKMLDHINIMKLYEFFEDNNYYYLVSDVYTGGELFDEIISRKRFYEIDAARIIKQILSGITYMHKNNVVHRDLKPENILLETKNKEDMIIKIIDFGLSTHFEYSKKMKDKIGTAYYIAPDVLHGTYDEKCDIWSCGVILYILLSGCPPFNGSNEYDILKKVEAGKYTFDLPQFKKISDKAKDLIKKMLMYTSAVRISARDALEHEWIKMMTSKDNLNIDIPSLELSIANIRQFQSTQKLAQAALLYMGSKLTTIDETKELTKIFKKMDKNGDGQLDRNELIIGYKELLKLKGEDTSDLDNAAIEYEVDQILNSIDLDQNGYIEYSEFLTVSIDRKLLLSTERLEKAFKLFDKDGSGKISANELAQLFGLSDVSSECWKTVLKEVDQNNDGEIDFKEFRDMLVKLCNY

Chain of Plasmodium falciparum protein kinase 6 (PK6, PF3D7_1337100) (Q8IDW1 1-305): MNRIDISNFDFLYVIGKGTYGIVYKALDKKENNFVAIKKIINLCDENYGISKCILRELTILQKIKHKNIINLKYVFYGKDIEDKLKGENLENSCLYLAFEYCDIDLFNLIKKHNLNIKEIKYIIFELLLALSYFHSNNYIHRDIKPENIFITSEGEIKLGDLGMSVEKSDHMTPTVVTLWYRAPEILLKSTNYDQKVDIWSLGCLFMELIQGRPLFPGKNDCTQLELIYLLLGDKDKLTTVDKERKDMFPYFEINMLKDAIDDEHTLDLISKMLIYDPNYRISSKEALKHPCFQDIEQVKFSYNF
Chain of Calcium-dependent protein kinase 1 (Plasmodium falciparum (isolate 3D7)) (P62344 whole entry, looked up): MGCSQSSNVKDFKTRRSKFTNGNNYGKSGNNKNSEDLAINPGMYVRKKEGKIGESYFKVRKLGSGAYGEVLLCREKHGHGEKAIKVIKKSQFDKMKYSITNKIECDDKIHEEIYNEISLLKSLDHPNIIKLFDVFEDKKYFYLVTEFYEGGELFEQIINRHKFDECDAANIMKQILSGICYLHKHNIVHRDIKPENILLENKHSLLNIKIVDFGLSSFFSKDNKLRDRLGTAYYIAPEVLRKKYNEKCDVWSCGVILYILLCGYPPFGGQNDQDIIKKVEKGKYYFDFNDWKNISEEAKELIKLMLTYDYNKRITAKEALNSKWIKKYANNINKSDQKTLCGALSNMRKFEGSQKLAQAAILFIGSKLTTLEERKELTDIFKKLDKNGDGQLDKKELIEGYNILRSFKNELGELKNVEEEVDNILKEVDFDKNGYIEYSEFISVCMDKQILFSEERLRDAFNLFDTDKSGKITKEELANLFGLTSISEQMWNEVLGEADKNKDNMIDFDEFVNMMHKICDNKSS
Chain of Protein kinase 7 (PK7), Plasmodium falciparum 3D7 (PF3D7_0213400) (Q7YTF7 1-343): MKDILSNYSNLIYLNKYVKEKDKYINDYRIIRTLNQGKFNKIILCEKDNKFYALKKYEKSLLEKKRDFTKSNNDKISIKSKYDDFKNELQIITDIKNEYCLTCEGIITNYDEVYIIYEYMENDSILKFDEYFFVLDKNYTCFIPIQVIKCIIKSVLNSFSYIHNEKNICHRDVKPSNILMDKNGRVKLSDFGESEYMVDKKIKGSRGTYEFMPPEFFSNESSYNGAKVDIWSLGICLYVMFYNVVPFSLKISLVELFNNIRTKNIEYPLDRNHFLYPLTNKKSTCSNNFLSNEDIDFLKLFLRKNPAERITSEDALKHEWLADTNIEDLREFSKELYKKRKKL
Chain of L-lactate dehydrogenase (Plasmodium falciparum (isolate CDC / Honduras)) (Q27743 whole entry, looked up): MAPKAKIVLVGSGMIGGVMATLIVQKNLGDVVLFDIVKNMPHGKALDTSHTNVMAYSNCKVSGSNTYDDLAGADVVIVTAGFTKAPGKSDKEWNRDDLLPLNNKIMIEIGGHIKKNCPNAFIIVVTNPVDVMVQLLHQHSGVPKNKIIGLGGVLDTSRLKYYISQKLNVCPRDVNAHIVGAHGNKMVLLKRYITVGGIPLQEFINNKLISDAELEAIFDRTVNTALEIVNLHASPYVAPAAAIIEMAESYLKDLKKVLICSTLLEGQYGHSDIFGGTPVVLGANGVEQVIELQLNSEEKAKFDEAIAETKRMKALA

Structure (SMILES)	growth inhibition [1]	inhibition [2]	inhibition [3]	growth inhibition [4]	outcome [5]	outcome [6]	outcome [7]	outcome [8]
CCc1c(CCNCC/C=C/CCNCCc2ccc(OC)c(OC)c2CC)ccc(OC)c1OC	7%	41%	3%	100% (active)	inactive	inactive	inactive	inactive
Cc1[nH]c(C)c(-c2ccc(OCc3ccc(F)cc3)nc2)c(=O)c1Br	97% (active)	41%	-4%	97% (active)	inactive	inactive	inactive	inactive
O=C(Nc1cccc(OC2CCN(Cc3ccccc3)CC2)c1)c1ccc(Cl)c(Cl)c1	45%	16%	-4%	101% (active)	inactive	inactive	inactive	inactive
O=C(/C=C/c1ccccc1O)N1CCC(CCN2CCC(c3c[nH]c4ccccc34)CC2)CC1	15%	46%	-1%	100% (active)	inactive	inactive	inactive	inactive
